Here are results for 37 compounds from PubChem BioAssay (NCI).

Each structure is given as a SMILES string. Compounds without any hit were thinned out: in the full panel of roughly 83,000, 20% have a hit.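 Activity criterion: percent growth below 10, measured after cells in 96-well plates were exposed to a single compound concentration for 48 hours.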 Values without a mark were called inactive. Calls of active or inactive are those of the source.

For the experiment, the system named is MOLT-4 leukemia. The experiment in a line: NCI-60 one-dose screen, 48 h (100 = growth as untreated, 0 = no growth, -100 = all killed). The settings on record: 10 µM unless noted.
On to `O=C(CCCCCCSc1nc(-c2ccc(Cl)cc2)cc(-c2ccc(Cl)cc2)n1)NO`, for which the growth was 11.4%.

As to `O=C1CC(C(F)(F)F)Cc2nc3ccc(Br)cc3cc21` (configuration not stated), the growth is 77.8%.

Regarding `COc1ccc(C2NC(=O)C(C#N)c3c2sc2c(F)cccc32)cc1` (configuration not stated), the growth is 49.1%.

In the case of `CCCCCn1sc(=O)n(Cc2ccc(CNC(=O)OCc3ccc4cccc(O)c4n3)cc2)c1=O`, the growth was 1.87% (active).

As to `O=[N+]([O-])c1cccc(N=NNc2cccc([N+](=O)[O-])c2)c1`, the growth is 82.7%.

For `CCN(CC)CCCOc1ccc2c(c1)O/C(=C\c1cccc(OC)c1)C2=O`, the growth was 97.7%.

Take `O=C(OCc1ccc2c(Cl)cc(Cl)c(O)c2n1)N1CCNCC1`: the growth is 33.5%.

For the compound `C=CCCCCOc1ccccc1-c1cnc(OCCCCC=C)n1C`, the growth is 91.4%.

For `CSc1nc(=S)c2nc(SC)n(-c3ccccc3)c2[nH]1`, the growth was 107%.

For `CC1Cc2c(Cl)ncnc2N(C)c2ccc(O)cc21` (configuration not stated), the growth was 67.6%.

Turning to `Nc1nc(Nc2ccccc2)c2ncn(Cc3ccc4c(c3)OCO4)c2n1`, the growth is 13.4%.

On to `COc1ccc(-c2cc(-c3ccc(Cl)cc3)nc(SCCCCCCC(=O)NO)n2)cc1`, for which the growth is 9.33% (active).

As for `COc1ccc(C(=O)CSc2nccc(Nc3ccc(C(=O)O)cc3)n2)cc1`, the growth is 106%.

For `CC1(C)OC2[C@@H](CNC(=O)NC(=O)NC(=O)CI)O[C@@H](n3cnc4c(NC(=O)Nc5ccccc5)ncnc43)[C@H]2O1` (some centres not stated), the growth is -23.6% (active).

For the compound `Cn1cc(-c2noc(-c3cn(C)c4ncc(F)cc34)n2)c2cc(Cl)ccc21`, the growth is 78.2%.

With `COCCCNc1nc(NC(=O)c2cc(Br)cc(C(F)(F)F)c2)cc(-c2cccnc2)n1`, the growth was 80.1%.

Consider `O=C(NCCCNC(=O)OCc1ccc2cccc(O)c2n1)OCc1ccc2cccc(O)c2n1`, for which the growth is 21.7%.

With `COc1cccc(-c2[nH]c(=S)ncc2C(=O)c2ccccc2)c1`, the growth was 76.8%.

`CCN(CCO)CCC(=O)c1ccc([N+](=O)[O-])cc1`: the growth was 114%.

With `Cc1ccc(N)c(O)c1`, the growth is 106%.

Turning to `CC(C)C1=NOC(=O)C1=Cc1cn(-c2ccccc2)nc1-c1ccc(Br)cc1`, the growth was -15.7% (active).

In the case of `Cc1cc[n+](CCCCCCCCCC[n+]2ccc(C)cc2)cc1`, the growth is 83.5%.

`C[C@@H](NC(=O)[C@@H](CC(=O)N1CCC(N2CCCCC2)CC1)N1C(=O)[C@@H](N2C(=O)OC[C@@H]2c2ccccc2)[C@H]1/C=C/c1cccc(Cl)c1)c1ccccc1`: the growth is 26.7%.

With `C/C=C/C1OC23CCCCC2C(C#N)(C(=N)O3)C1(C#N)C#N` (configuration not stated), the growth was 95%.

Take `CCCOc1ccc(-c2nc(-c3ccc(N)cc3)cs2)cc1`: the growth was 116%.

With `Cc1ccccc1OC(=O)c1cccc(Cl)c1`, the growth is -16.3% (active).

In the case of `CC(C)c1ccc(C(=O)Nc2nc3ccc(O)cc3s2)cc1`, the growth is 13.5%.

Regarding `COc1cc(-c2nc(SCCC(C)C)nc(Nc3ccc(S(N)(=O)=O)cc3)c2C#N)cc(OC)c1OC`, the growth is 1.98% (active).

As for `O=C(CSc1nc2ccc([N+](=O)[O-])cc2[nH]1)Nc1cccc(Cl)c1`, the growth was 7.99% (active).

`COc1ccc2nc3cc(Cl)ccc3c(Nc3ccc(O)cc3)c2c1`: the growth is 9.49% (active).

Take `O=C(OCc1ccc2c(Cl)cc(Cl)c(O)c2n1)N1CCN(C(=O)c2cc3cc(F)ccc3[nH]2)CC1`: the growth is 17.3%.

As to `COc1ccc(C(C(=O)O)c2ccc(OC)cc2)cc1`, the growth is 104%.

On to `O=C1COCCN1c1ccc(NCc2cn(Cc3ccc(F)cc3)c3ccccc23)cc1`, for which the growth is 102%.

Turning to `O=C(Nc1cc(-c2cccnc2)nc(NCCCN2CCOCC2)n1)c1cc(Br)cc(C(F)(F)F)c1`, the growth was 45.1%.

With `CS(=O)(=O)c1cccnn1`, the growth was 132%.

Consider `C[C@]12CCc3c(ccc4cc(O)ccc34)[C@@H]1CC[C@H]2O`, for which the growth was 95.1%.

With `CN(Cc1cccc(C(F)(F)F)c1)C(=O)[C@@H](CC(=O)N1CCC(N2CCCCC2)CC1)N1C(=O)[C@@H](N2C(=O)OC[C@@H]2c2ccccc2)[C@H]1/C=C/c1ccccc1`, the growth was 58.3%.
